Measurements published in ChEMBL document CHEMBL1961873, “Compounds: GSK PKIS; Assays: Nanosyn kinase panel” (2012).

Experiments:
[1] = biological target: Tyrosine-protein kinase Fyn (Homo sapiens) (UniProt P06241); settings: at 1 µM
[2] = biological target: Tyrosine-protein kinase HCK (Homo sapiens) (UniProt P08631); settings: at 0.1 µM
[3] = biological target: Tyrosine-protein kinase HCK (Homo sapiens) (UniProt P08631); settings: at 1 µM
[4] = biological target: Insulin-like growth factor 1 receptor (Homo sapiens) (UniProt P08069); settings: at 0.1 µM
Insulin-like growth factor 1 receptor (Homo sapiens), sequence (P08069 31-736 limits assumed): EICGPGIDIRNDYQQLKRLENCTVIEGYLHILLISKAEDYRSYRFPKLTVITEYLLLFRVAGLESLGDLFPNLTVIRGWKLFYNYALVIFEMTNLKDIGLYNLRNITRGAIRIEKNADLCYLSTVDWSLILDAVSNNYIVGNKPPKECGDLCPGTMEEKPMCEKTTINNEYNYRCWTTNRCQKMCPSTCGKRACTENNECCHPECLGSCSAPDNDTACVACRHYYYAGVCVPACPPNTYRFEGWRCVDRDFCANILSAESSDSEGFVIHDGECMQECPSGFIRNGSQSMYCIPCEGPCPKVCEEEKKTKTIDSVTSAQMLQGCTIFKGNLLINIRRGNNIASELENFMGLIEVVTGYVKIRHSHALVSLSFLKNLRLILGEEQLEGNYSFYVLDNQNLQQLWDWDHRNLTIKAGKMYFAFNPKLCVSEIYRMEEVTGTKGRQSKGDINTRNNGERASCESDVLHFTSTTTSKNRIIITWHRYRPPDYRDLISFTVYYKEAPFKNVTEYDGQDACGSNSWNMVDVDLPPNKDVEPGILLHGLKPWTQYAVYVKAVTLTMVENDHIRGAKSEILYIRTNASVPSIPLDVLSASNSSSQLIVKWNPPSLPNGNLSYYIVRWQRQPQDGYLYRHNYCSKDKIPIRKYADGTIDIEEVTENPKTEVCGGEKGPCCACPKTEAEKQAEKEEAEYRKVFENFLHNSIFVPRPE
Insulin-like growth factor 1 receptor (Homo sapiens), sequence (P08069 741-1367 limits assumed): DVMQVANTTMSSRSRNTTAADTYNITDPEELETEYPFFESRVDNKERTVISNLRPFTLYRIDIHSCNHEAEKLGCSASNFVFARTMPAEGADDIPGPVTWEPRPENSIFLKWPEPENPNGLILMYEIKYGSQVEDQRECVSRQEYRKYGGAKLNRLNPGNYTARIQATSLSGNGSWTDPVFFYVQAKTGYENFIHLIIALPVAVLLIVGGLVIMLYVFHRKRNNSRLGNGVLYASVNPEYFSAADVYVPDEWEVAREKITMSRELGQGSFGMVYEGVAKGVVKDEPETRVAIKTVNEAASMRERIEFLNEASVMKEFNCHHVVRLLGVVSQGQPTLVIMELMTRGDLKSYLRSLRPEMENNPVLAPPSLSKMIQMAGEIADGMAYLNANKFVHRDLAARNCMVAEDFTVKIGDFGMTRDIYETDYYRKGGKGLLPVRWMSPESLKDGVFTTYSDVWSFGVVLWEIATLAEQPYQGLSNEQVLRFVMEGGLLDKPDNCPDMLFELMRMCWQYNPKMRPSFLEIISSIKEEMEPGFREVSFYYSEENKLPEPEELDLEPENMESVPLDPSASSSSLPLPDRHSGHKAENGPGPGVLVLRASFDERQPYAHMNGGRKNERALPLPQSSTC

[5] = biological target: Insulin-like growth factor 1 receptor (Homo sapiens) (UniProt P08069); settings: at 1 µM
[6] = biological target: Insulin receptor (Homo sapiens) (UniProt P06213); settings: at 0.1 µM
Insulin receptor (Homo sapiens), sequence (P06213 28-758 limits assumed): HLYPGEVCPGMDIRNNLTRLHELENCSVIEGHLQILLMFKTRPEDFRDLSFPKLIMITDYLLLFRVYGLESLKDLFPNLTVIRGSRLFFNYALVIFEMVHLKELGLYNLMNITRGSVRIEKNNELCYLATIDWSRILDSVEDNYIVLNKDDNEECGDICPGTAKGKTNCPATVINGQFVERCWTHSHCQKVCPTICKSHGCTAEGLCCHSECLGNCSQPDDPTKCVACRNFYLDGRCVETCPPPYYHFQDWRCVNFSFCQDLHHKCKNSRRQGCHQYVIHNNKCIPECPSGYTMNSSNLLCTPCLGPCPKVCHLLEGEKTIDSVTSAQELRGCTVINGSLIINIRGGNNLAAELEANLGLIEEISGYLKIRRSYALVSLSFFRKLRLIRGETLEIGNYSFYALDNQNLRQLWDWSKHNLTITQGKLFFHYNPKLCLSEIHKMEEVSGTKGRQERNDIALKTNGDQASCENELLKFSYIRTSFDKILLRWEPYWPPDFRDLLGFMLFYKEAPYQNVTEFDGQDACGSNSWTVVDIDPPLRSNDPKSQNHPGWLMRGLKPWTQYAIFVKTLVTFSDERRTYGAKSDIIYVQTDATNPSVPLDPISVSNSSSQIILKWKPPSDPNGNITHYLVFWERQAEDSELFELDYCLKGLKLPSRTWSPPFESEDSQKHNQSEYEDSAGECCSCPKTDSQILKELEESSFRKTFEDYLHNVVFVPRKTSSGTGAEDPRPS
Insulin receptor (Homo sapiens), sequence (P06213 763-1382 limits assumed): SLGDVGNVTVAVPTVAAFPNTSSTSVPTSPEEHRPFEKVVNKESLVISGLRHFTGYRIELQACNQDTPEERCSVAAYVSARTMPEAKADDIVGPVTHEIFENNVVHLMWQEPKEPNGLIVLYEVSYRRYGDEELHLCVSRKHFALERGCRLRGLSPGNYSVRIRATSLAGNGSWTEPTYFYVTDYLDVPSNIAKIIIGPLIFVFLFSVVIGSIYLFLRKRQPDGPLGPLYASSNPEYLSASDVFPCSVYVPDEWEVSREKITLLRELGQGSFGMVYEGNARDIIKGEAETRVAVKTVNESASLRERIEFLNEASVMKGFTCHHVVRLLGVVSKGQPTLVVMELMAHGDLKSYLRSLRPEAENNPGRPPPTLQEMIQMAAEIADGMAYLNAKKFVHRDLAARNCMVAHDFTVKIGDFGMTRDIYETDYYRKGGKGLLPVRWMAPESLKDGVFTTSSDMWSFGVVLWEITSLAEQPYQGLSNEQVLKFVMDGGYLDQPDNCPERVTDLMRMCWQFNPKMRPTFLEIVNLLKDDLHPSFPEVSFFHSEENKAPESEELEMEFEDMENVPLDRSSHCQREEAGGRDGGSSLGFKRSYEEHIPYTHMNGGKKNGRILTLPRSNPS

[7] = biological target: Insulin receptor (Homo sapiens) (UniProt P06213); settings: at 1 µM
[8] = biological target: Insulin receptor-related protein (Homo sapiens) (UniProt P14616); settings: at 0.1 µM
Insulin receptor-related protein (Homo sapiens), sequence (P14616 27-742 limits assumed): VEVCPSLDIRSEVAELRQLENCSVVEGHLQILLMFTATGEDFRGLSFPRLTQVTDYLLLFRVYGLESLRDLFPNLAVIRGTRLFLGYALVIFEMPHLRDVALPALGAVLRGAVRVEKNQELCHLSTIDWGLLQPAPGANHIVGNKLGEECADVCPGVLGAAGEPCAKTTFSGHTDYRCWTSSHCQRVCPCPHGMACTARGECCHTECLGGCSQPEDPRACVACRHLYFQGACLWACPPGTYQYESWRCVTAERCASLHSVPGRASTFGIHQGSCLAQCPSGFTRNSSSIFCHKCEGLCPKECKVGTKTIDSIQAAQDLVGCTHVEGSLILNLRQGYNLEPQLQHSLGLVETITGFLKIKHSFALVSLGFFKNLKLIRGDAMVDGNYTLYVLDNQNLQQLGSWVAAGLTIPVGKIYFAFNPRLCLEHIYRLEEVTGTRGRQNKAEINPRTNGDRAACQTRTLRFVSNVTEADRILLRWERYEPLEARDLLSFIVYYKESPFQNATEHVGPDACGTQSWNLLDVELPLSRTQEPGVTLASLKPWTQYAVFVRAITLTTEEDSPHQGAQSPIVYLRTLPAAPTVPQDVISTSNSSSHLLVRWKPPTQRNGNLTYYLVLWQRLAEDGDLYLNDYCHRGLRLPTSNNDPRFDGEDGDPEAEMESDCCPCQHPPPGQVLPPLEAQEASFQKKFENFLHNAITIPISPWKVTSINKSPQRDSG
Insulin receptor-related protein (Homo sapiens), sequence (P14616 747-1297 limits assumed): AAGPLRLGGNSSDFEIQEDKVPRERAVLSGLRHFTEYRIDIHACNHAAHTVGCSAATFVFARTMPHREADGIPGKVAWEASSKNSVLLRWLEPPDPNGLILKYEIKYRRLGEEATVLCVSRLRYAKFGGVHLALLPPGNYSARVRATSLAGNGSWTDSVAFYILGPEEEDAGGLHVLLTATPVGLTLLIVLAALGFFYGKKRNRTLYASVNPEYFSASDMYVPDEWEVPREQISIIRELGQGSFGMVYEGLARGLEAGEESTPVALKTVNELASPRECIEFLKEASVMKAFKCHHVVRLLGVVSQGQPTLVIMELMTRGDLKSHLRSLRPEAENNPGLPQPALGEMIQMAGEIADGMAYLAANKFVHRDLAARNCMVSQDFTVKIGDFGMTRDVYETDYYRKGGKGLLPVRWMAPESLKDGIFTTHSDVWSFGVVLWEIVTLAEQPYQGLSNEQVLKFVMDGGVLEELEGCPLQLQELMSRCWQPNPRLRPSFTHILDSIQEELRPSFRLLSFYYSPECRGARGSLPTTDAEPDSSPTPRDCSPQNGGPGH

[9] = biological target: Insulin receptor-related protein (Homo sapiens) (UniProt P14616); settings: at 1 µM
[10] = biological target: T1, Tyrosine-protein kinase ITK/TSK (Homo sapiens) (UniProt Q08881); settings: at 0.1 µM;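 note: mean percent inhibition of ITK from the GSK PKIS screen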
T1 sequence (whole entry): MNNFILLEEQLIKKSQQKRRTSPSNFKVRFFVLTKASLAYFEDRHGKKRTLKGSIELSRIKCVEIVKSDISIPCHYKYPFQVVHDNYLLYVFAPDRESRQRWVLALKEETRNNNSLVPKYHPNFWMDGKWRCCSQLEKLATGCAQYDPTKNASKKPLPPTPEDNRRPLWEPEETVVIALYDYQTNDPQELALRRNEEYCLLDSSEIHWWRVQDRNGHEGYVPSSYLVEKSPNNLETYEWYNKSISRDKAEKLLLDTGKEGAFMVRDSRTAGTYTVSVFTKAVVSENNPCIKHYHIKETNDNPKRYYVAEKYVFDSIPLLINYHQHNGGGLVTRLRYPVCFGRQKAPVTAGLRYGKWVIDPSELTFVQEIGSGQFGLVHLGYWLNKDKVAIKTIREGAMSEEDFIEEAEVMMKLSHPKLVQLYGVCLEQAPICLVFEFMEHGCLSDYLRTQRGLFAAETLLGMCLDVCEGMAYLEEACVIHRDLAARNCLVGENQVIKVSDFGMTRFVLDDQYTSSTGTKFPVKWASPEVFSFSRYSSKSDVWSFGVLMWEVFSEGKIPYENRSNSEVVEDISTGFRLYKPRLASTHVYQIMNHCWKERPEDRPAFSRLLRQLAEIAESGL

Tyrosine-protein kinase Fyn (Homo sapiens), sequence (P06241 2-537 limits assumed): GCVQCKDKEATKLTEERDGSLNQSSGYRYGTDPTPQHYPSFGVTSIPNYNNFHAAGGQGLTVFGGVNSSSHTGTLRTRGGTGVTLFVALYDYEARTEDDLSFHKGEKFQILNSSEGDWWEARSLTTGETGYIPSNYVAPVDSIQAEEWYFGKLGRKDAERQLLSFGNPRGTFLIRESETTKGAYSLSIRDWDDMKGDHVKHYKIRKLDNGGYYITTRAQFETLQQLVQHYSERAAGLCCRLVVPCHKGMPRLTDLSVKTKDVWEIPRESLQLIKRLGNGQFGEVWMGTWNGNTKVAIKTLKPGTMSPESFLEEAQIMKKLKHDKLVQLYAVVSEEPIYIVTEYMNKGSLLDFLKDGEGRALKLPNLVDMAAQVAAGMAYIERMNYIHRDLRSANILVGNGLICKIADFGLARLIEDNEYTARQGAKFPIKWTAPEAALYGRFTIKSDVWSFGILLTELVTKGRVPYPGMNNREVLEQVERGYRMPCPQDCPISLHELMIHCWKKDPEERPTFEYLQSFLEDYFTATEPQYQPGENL
Tyrosine-protein kinase HCK (Homo sapiens), sequence (P08631 2-526 limits assumed): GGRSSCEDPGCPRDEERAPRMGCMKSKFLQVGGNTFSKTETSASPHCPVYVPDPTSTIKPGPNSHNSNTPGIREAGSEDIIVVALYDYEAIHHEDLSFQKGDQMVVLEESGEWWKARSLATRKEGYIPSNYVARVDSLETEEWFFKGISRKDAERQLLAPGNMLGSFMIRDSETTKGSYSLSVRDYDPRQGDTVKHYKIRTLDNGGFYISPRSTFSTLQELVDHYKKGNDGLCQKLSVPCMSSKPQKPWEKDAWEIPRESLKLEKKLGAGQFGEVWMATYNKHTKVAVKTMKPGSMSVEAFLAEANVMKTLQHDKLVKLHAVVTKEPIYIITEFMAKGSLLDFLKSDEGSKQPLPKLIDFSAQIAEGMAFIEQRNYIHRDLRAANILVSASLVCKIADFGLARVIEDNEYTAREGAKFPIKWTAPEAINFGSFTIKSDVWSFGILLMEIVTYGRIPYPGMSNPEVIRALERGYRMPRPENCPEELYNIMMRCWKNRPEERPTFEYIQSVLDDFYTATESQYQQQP

| SMILES | inhibition [1] [%] | inhibition [2] [%] | inhibition [3] [%] | inhibition [4] [%] | inhibition [5] [%] | inhibition [6] [%] | inhibition [7] [%] | inhibition [8] [%] | inhibition [9] [%] | inhibition [10] [%] |
| --- | --- | --- | --- | --- | --- | --- | --- | --- | --- | --- |
| NS(=O)(=O)c1ccc(Nc2cc(-c3ccc(O)c(F)c3)n[nH]2)cc1 | 9.16 | 0.38 | 11.1 | -1.39 | -0.67 | -3.62 | 2.77 | -4.66 | -2.36 | 0.74 |
| Nc1nccc(-c2c(-c3ccc(F)cc3)ncn2C2CCC(O)CC2)n1 (stereo not drawn) | 6.58 | 1.96 | 12.7 | -1.46 | -1.17 | 0.89 | -0.36 | -0.97 | -2.71 | -0.36 |
| NS(=O)(=O)c1ccc(N/N=C2\C(=O)Nc3ccc(C(=O)NCCCn4ccnc4)cc32)cc1 | 19.2 | 5.3 | 17.8 | 2.13 | 3.17 | 6.3 | 6.66 | 2.1 | 3.71 | 1.19 |
| CS(=O)(=O)CCNCc1ccc(-c2ccc3ncnc(Nc4ccc(OCc5ccccc5)c(Br)c4)c3c2)o1 | 1.37 | 7.33 | 10.2 | – | -5.4 | 2.87 | 1.17 | 2.56 | 2.95 | -4.12 |
| C[C@@H](Oc1cc(-n2cnc3ccc(OCC4CCN(C)CC4)cc32)sc1C(N)=O)c1ccccc1Cl | 15.3 | 8.11 | 29.6 | 6.33 | 7.27 | 6.64 | 8.87 | 2.3 | 3.31 | 2.76 |
| O=C(Nc1n[nH]c2cc(-c3ccccc3)ccc12)C1CC1 | 5.27 | 8.61 | 15.8 | 10.5 | 11.2 | 3.96 | 5.84 | 2.53 | 0.58 | 1.56 |
| COc1ccc2ncn(-c3cc(O[C@H](C)c4ccccc4Cl)c(C(N)=O)s3)c2c1 | -3.05 | 5.34 | 5.31 | – | -6.53 | 0.89 | 3.79 | 2.92 | 3.51 | -4.15 |
| C/C(Nc1ccc(S(N)(=O)=O)cc1)=C1/C(=O)Nc2ccccc21 | 2.57 | -0.82 | 6.24 | 0.12 | 9.94 | 2.85 | 12.7 | -2.56 | -0.64 | -0.1 |
| Fc1ccc(-c2ncn(C3CCNCC3)c2-c2ccnc(Oc3ccc(Oc4ccccc4)cc3)n2)cc1 | 5.66 | 5.33 | 8.1 | 5.31 | 1.58 | 7.04 | 3.44 | 1.91 | 3.32 | 3.37 |
| C#Cc1cccc(Nc2ncnc3ccc(OCCCCNCCS(C)(=O)=O)cc23)c1 | 2.18 | 11.1 | 20.5 | -0.58 | -2.48 | 8.82 | 4.34 | 2.65 | 2.49 | -1.95 |
| NS(=O)(=O)c1ccc(N/N=C2\C(=O)Nc3ccc(-c4cnco4)cc32)cc1 | 7.81 | 5.08 | 23.3 | – | -2.26 | 1.72 | 7.36 | -1.08 | 0.6 | -3.91 |
| NC(=O)Cc1ccccc1Oc1nccc(-c2c(-c3ccc(F)cc3)ncn2C2CCNCC2)n1 | 2.13 | 2.65 | 5.75 | 3.37 | 3.6 | 5.96 | 6.34 | 0.84 | 1.69 | 1.33 |
| COc1cc(Nc2ncc3c(C)nc(-c4cccc(Oc5ccccc5)c4)n3n2)cc(OC)c1OC | 8.45 | 3.59 | 5.25 | 3.82 | 5.13 | 5.22 | 8.16 | 2.99 | 3.66 | 0.96 |
| COc1cccc(-n2cnc3c(N/N=C/c4ccncc4)ncnc32)c1 | 25.6 | 0.9 | 16.3 | – | -8.19 | -2.78 | -4.12 | 1 | 0.57 | -2.76 |
| c1ccc(Oc2ccc(Nc3ncc(-c4ccccc4)o3)cc2)cc1 | 2.97 | 3.85 | 5.01 | 1.77 | 2.01 | 4.11 | 2.94 | -1.75 | 1.99 | 0.89 |
| CN(C)c1ccc2c(c1)/C(=C/Nc1ccc(S(N)(=O)=O)cc1)C(=O)N2 | 13.1 | 4.88 | 20.5 | 9.21 | 11.9 | 3.88 | 6.31 | 0.97 | 3.14 | 1.03 |
| COc1cc(N2CCN(C(C)C)CC2)ccc1Nc1nc(Nc2ccc(F)cc2C(=O)NC[C@@H](O)CO)c2cc[nH]c2n1 | -0.08 | 3.99 | 5 | 80.6 | 92.6 | 110 | 116 | 26.6 | 78 | -1.99 |
| COc1cc(Nc2ncc(-c3ccccc3)o2)cc(OC)c1OC | 37.5 | 3.3 | 31.2 | 1.91 | 2.07 | 4.48 | -0.22 | -2.58 | -1.95 | -0.21 |
| COc1ccc(-c2ccc3c(NC(=O)C4CC4)n[nH]c3n2)cc1 | 4 | -0.93 | 5.16 | 1.17 | 0.43 | 1.07 | 3.1 | 0.55 | 0.43 | 0.61 |
| CN(C)CCCNc1nccc(-c2c(-c3ccc(F)cc3)nn3cc(C(F)(F)F)ccc23)n1 | 0.28 | 3.12 | 7.89 | -7.12 | -5.52 | 0.53 | -0.49 | 2.55 | 0.73 | -2.44 |
| CCN(CC)Cc1ccc(Nc2nccc(-c3cnn4ncccc34)n2)cc1 | 5.04 | 4.93 | 13.5 | 3.11 | 54.6 | 21.9 | 73.2 | 2.45 | 7.36 | -3.08 |
| O=C(NCC1CC1)c1ccc(-c2cccc(C(=O)NC3CC3)c2)cc1 | 2.23 | 2.5 | 7.59 | 2.46 | 4.73 | 1.73 | 3.95 | 1.19 | 2.93 | 1.15 |
| CN1CCN(CCCNc2nc3ccc(Oc4ccc(NC(=O)Nc5cc(C(F)(F)F)ccc5F)cc4)cc3[nH]2)CC1 | -1.88 | 4.66 | 9.14 | -9.82 | -7.78 | -3.22 | – | 1.22 | 0.55 | -2.06 |
| N#Cc1ccc(Oc2nccc(-c3c(-c4ccc(F)cc4)ncn3C3CCNCC3)n2)cc1 | 3.01 | 5.66 | 5.1 | -0.43 | 0.96 | 3.29 | 3.86 | 3.14 | 4.24 | -0.47 |
| Fc1ccc(-c2ncn(C3CCNCC3)c2-c2ccnc(Oc3ccc(F)c(F)c3)n2)cc1 | -4.44 | 5.11 | 4.68 | – | -4.9 | -2.06 | 0.24 | 3.04 | 2.75 | -3.95 |
| O=C1NC(=O)C(c2cccc(Cl)c2)=C1Nc1ccc(Cl)c(C(=O)O)c1 | 6.23 | 3.57 | 3.65 | 2.14 | 3.35 | 4.57 | 7.53 | 1.75 | 1.42 | 1.1 |
| Clc1ccc(CNc2nccc(-c3cnn4ncccc34)n2)cc1 | 0.07 | 5.97 | 5.79 | 2.48 | – | 0.04 | 1.97 | 2.17 | 2.19 | 0 |
| COc1ccc2cc(-c3c(-c4ccncc4)nc(-c4ccc([S+](C)[O-])cc4C)n3C)ccc2c1 (stereo not drawn) | 1.8 | -0.56 | 4.6 | 0.87 | 1.27 | 0.15 | 2.57 | -0.96 | 1.18 | 0.02 |
| Cc1ccc(C(=O)NC(C)C)cc1-c1ccc(C(=O)NCC2CC2)cc1 | 0.91 | -3.59 | -1.19 | -3.27 | -3.34 | -1.9 | -4.51 | -4.15 | -4.41 | -1.4 |
